This note sets out measurements from PubChem BioAssay (NCI).

Each structure is given as a SMILES string. Where “and” joins values, the source holds several entries; their conditions need not be identical. Identical values can stand only once. This is part of a sample that, as a whole, favours compounds with a hit. Of some 83,000 tested, about 20% had one in any assay.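 Interpretation: 100, growth as untreated; towards 0, rising growth inhibition; 0, no net growth; 0 to -100, cell death. Compounds scoring below 10 were considered active.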 Calls of active or inactive are those of the source.

One assay relates to SK-MEL-5 melanoma. The assay is described as follows: NCI-60 one-dose screen, 48 h (100 = growth as untreated, 0 = no growth, -100 = all killed). The note with it: 10 µM unless noted.
For `COc1ccc(-c2cc(-c3ccc(N4CCOCC4)cc3)n3c(n2)nc2ccccc23)cc1OC`, the growth is 55.8% (inactive). Take `CCOC(=O)c1c(NC(=O)c2cccc(C(F)(F)F)c2)sc2c1CCC(=O)C2`: the growth is 38% (inactive). Same read-out and setting: in the case of `CN1CCN(c2ccc(Nc3nc(NCCCNS(=O)(=O)c4ccc(Cl)cc4)c4sccc4n3)cc2)CC1` it was -91.1% (active). The same measure, in the same setting: to `CCOC(=O)C(=O)Nc1ccc2c(ccn2C(=O)c2cccc(F)c2)c1` belongs 96.3% (inactive); to `CCOc1cccc(/C(N)=N/C(N)=N/c2nc3ccccc3s2)c1`, 92.2% (inactive); to `CN1CCN(c2ccc(Nc3nc(NCCCNS(=O)(=O)c4ccc(C(F)(F)F)cc4)c4sccc4n3)cc2)CC1`, -95% (active).

Take `Cc1ccc2c(n1)C(=O)C(Cl)=C(Nc1cccc(C(F)(F)F)c1)C2=O`: the growth is 96.9% (inactive).

A further assay has as its system UACC-62 melanoma. The assay is described as above. The note with it: 10 µM unless noted.
Consider `Cc1cc(Br)ccc1-n1cc(C#N)c(N)c1C(=O)c1ccc(Br)cc1`, for which the growth was 94.3% (inactive). As to `CCCCCCN1C=C/C(=C\C(=O)n2ccc3ccccc32)c2ccccc21`, the growth is 57.9% (inactive). On the same count and under the same terms, to `Cc1ccc(CSC2=C(Cl)CN(c3ccc(Cl)cc3)C2=O)cc1` belongs 94.7% (inactive); to `Clc1ccc(CSc2nnc(-c3ccc(Cl)cc3)n2-c2ccccc2)cc1`, 85.8% (inactive); to `NS(=O)(=O)c1ccc(CCn2c(-c3ccc(C(=O)O)cc3)nc(-c3ccccc3)c2-c2ccccc2)cc1`, 94.2% (inactive). On the same count and under the same terms, in the case of `CC(=C(c1ccc(OCCCN(C)C)cc1)c1ccc(OCCCN(C)C)cc1)c1ccc(Cl)cc1` it was 101% (inactive); in that of `CC[C@]12CC(C(=O)OC)=C3Nc4ccccc4[C@@]34CCN(C14)[C@@H]1c3cc4c(cc3O[C@@H]1[C@H]2O)NC1=C(C(=O)OC)C[C@@]2(CC)C3N(CC[C@@]143)C[C@H]1O[C@H]12` (stereo partly drawn), 8.9% (active); in that of `Cc1ccc(-c2csc(N/N=C/c3cccs3)n2)cc1`, 88.9% (inactive).

As to `CN1CCC[C@]2(C)[C@H]3CC[C@@H]4[C@@H]5[C@H]6OC[C@@]5(CCC6(C)C)CC[C@@]4(C)[C@]3(C)CC[C@H]2C1(C)C`, the growth is 98.4% (inactive).

As to `O=S(=O)(Oc1ccc(-c2cn3ccoc3n2)cc1)c1cccc(C(F)(F)F)c1`, the growth is 86.5% (inactive). Still for that read-out and setting: to `CC(Nc1c(C#N)cnc2ccc(-c3cncc(-c4n[nH]c(=O)o4)c3)cc12)c1ccccc1` (stereo not drawn) belongs -37% (active); to `C#CCN(C)CCCOc1ccc(NC(=O)CCCCCCCCC(=O)NO)cc1Cl`, 40.6% (inactive); to `CCCc1cc2cc(-n3nc(CC)c4c3CC(C)(C)CC4=O)cc(NC3CCC(O)CC3)c2c(=O)[nH]1` (stereo not drawn), 26.6% (inactive).

`O=C(CN1CCN(c2cc(=O)[nH]c3ccc(F)cc23)CC1)N(c1ccccc1)c1ccccc1`: the growth was 98% (inactive). The same measure, in the same setting: to `CN1CCN(c2ccc(Nc3nc(NCCCNS(=O)(=O)c4cccc(F)c4)c4sccc4n3)cc2)CC1` belongs 0.267% (active); to `COc1ccc(C(=NNS(=O)(=O)c2ccc(C)cc2)c2ccccc2)cc1OC`, 70.3% (inactive). For `COc1ccc(/C=N/NC(=O)c2c(N)nn(C)c2Nc2ccccc2)cc1Oc1ccccc1`, the growth was 83.8% (inactive). `C#C[C@]1(O)CC[C@H]2[C@@H]3CC=C4c5sc(NCc6ccccc6)nc5CC[C@]4(C)[C@H]3CC[C@@]21C`: the growth is 9.41% (active).

As to `Cc1cc(NS(=O)(=O)c2ccc(NC(=O)CSc3nc4ccccc4c(=O)n3-c3ccccc3)cc2)no1`, the growth is 88.6% (inactive). As for `CC(C)NC(=O)c1cc(-c2ccc(NC(=O)Nc3ccc(F)c(C(F)(F)F)c3)cc2)nc2cccnc12`, the growth is 97% (inactive).

For the compound `CCOC(=O)c1cccnc1Nc1ccc(NC(=O)Nc2ccc(Cl)c(C(F)(F)F)c2)cc1`, the growth was 45.4% (inactive). In the case of `O=C(CSc1nc2ccccc2c(=O)n1-c1ccc(S(=O)(=O)Nc2ccc(Cl)nn2)cc1)Nc1ccc(S(=O)(=O)Nc2ccc(Cl)nn2)cc1`, the growth is 94% (inactive). Turning to `COc1cc(-c2nc(-c3ccccc3)[nH]c2-c2ccnc(NCCCNS(=O)(=O)c3ccc(C(F)(F)F)cc3)n2)ccc1Cl`, the growth was 56% (inactive) and 44.9% (inactive). On the same count and under the same terms, in the case of `Cc1csc(/N=C(N)/N=C(\N)c2cccc(C#N)c2)n1` it was 52.1% (inactive); in that of `CC[C@]12C=CCN3CC[C@]4(C(=C(C(=O)OC)C1)Nc1cc5c(cc14)[C@@H]1[C@H](O5)[C@@H](O)[C@@]4(CC)CC(C(=O)OC)=C5Nc6cc(O)ccc6[C@@]56CCN1C46)C32` (stereo partly drawn), 19% (inactive); in that of `COc1ccc(OC)c(CCn2cncc2-c2c[nH]c3ccc(Cl)cc23)c1`, 40.7% (inactive).
